# Assay outcomes deposited in PubChem by National Center for Advancing Translational Sciences (NCATS).
# CtBP-E1A blk – CtBP/E1A binding inhibition; AlphaScreen GST-E1A/His-CtBP binding, 1536-well; hits give low values; activity change, % (concentration not given with the values); actives 0.49% (n = 340,000); AID 651724; in the data active = activity change below about -65%; inconclusive = mostly about -30% to -63%
#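 AlphaScreen with 125 nM GST-E1A and 125 nM His-CtBP (5X stocks) in Tris pH 8.0, 300 mM NaCl, BSA, Tween 20, TCEP. Compounds preincubated 2 h at 37 deg C, then glutathione donor/nickel acceptor beads added for 1 h at 37 deg C in dark.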
# RORgamma inh – inhibitors of mouse ROR gamma transcriptional activity. Drosophila S2 Gal4-RORgamma UAS-luciferase reporter, 20 h. Potency, µM (top dose mostly 53.6 µM), inactives show at the top dose activity change, negative = inhibition, most hits filed as inhibitors. actives 5.4% (n = 310,000). AID 2551; note: potency is the fitted concentration of half-maximal effect; nearly all actives have a fitted effect of over 60% in size
#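 In this cell-based reporter format, copper sulfate (700 uM final) drives Gal4–ROR gamma fusion expression from a metallothionein promoter in Drosophila Schneider cells; compounds preincubated 1 hr, reporter read after 20 hr at ambient temperature.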
# Six1-Eya2 inh – inhibitors of human Six1/Eya2 interaction. AID 651725. actives 0.56% (n = 360,000). AlphaScreen GST-Six1/His-Eya2 binding, biochemical; hits give low values. Q15475+O00167. activity change, % (concentration not given with the values); in the data active = activity change below about -65%; inconclusive = mostly about -30% to -63%
# Target sequence (O00167 whole entry, looked up): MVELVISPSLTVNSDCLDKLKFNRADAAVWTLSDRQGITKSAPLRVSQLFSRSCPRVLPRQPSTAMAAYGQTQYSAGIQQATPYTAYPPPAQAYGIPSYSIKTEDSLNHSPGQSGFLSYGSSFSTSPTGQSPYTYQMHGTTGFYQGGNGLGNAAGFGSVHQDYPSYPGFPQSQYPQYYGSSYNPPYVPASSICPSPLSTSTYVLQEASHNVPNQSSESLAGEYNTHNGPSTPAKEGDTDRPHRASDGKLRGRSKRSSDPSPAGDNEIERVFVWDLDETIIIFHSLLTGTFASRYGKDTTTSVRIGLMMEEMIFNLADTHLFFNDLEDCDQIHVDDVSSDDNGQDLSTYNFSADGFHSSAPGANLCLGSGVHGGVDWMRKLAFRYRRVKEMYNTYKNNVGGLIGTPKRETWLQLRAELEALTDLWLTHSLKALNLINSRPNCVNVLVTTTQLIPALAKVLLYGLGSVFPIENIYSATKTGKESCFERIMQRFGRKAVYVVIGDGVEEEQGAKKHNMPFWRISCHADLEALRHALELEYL
# Target sequence (Q15475 whole entry, looked up): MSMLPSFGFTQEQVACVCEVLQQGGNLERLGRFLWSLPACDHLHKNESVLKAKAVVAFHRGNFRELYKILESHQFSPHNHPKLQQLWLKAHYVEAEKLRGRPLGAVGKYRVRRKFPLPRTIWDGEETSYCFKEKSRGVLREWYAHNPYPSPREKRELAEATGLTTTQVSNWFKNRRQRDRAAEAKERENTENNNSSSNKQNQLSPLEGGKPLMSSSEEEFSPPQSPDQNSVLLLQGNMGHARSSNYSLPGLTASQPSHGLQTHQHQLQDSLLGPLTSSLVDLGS
#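 GST-Six1 + His-Eya2 (5X stock: 250/500 nM); Tris pH 8.0, 300 mM NaCl, 0.05% BSA, 0.02% Tween 20; GSH donor/Ni acceptor beads; 1 h 37 °C dark; AlphaScreen readout.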
# PKM2 act – increases activity of human pyruvate kinase M2. AID 1631. Potency, µM (highest dose often 57.5 µM), for inactives: at the highest dose activation, usual class: activators. actives 0.34% (n = 260,000). P14618. purified PKM2, Kinase-Glo ATP luminescence, activation; response scale: 0% is enzyme alone, no compound; note: potency is the fitted concentration of half-maximal effect; nearly all actives have a fitted effect of over 55% in size
#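 Kinase-Glo luminescence reports ATP generated from ADP (0.1 mM) and PEP (0.5 mM) by purified hPK-M2 after 1 h at room temperature, pH 7.2 imidazole buffer; intermediate enzyme activity allows detecting inhibitors and activators.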
# VP16 counter – inhibits Gal4-VP16 luciferase reporter, ROR gamma counter-screen | Drosophila S2 Gal4-VP16 UAS-luciferase, luminescence, 20 h | Potency, µM (highest dose often 53.6 µM), inactives show top-dose activity, negative = inhibition, actives largely listed as inhibitors | actives 3.5% (n = 310,000) | AID 2546;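 note: Gal4-VP16 expression switched on by copper sulfate through the metallothionein promoter; potency is the fitted concentration of half-maximal effect; nearly all actives have a fitted effect of over 50% in size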
# Numbers without * were called inactive; u = inconclusive; x = not tested or not shown; [ ] = another dose, or the depositor's remark. An excerpt weighted towards active compounds, which were near 5.6% of everything screened. Unless noted, calls come from the whole dose curve; as a rule, active = well fitted curve in the direction sought with a large enough effect; inconclusive = small, poorly fitted or top-dose-only effect, or another doubt; inactive = no such curve, though single readings can be large; an effect the other way counts as inactive or inconclusive. % is set by controls: 0 for no effect and ±100 for the full control effect.
SMILES,CtBP-E1A blk,RORgamma inh,Six1-Eya2 inh,PKM2 act,VP16 counter
Clc1cnc(N/N=C/c2cccs2)c(Cl)c1,21.4,7.94µM*,13.4,3.9%,u
O=C(Nc1cc(C(F)(F)F)ccc1-n1cncn1)c1ccc([N+](=O)[O-])o1,-24.5,x,-28.8,x,x
Cc1cccn2c(=O)c(C=O)c(Cl)nc12,1.4,14.1µM*,-3.8,-4.1%,u
CCCCC(=O)NC(=S)Nc1cccc(C(=O)O)c1,3.0,-21.9%,11.8,1.0%,0.6%
FC(F)(F)Oc1ccc(NC(=S)Nc2ccc(OC(F)(F)F)cc2)cc1,x,u,3.6,-9.0%,u
Cc1ncoc1C(=O)N1CCCC(C(=O)c2ccc(-c3ccccc3)cc2)C1 (stereo not drawn),x,u,-2.9,1.5%,7.1%
COc1ccc(NC(=S)NC2CCCCC2)cn1,3.8,12.6µM*,10.6,2.0%,u
O=C(O)c1ccc(N/N=C/c2ccc(-c3ccccc3Cl)o2)cc1,3.9,u,7.7,-0.3%,u
COC(=O)N1C(=O)[C@@](c2ccccc2)(C2CCCCC2)N1C(=O)OC,-0.1,7.94µM*,-0.5,0.0%,-8.1%
CCOC(=O)Cc1nnc(NC(=O)c2ncn[nH]2)s1,-71.2*,-17.5%,u,2.5%,2.4%
CN(C)S(=O)(=O)c1cccc(NC(=S)NC23CC4CC(CC(C4)C2)C3)c1,0.4,4.47µM*,-12.4,x,u
O=C(CNC(=S)NC(=O)c1cccc([N+](=O)[O-])c1)c1ccccc1,-1.9,7.08µM*,15.4,-0.9%,12.6µM*
CCn1c(/C=C/c2ccccc2)nc2ccccc21,25.4,15.8µM*,14.1,-49.9%,u
O=[N+]([O-])c1ccc(-[n+]2nc(-c3ccccc3)nn2-c2ccccc2)cc1,-91.6*,-42.8%,-81.7*,-1.8%[11.5 µM],u
Brc1ccc(-c2csc(NNC3=NCCCCC3)n2)cc1,-9.1,7.08µM*,-14.7,5.4%,14.1µM*
C/C(=N/NC(=O)c1ccccn1)c1ccncc1,-29.1,-24.2%,u,x,-12.1%
CC(C)(C)NC(=O)C(c1ccco1)N(Cc1ccc2c(c1)OCO2)C(=O)c1snc(C(N)=O)c1N (stereo not drawn),-0.8,u,0.5,-7.9%,4.1%
C/C(Cn1nnc([N+](=O)[O-])n1)=N\NC(=O)c1ccccc1,8.7,10µM*,-0.3,3.4%,u
Cn1c(O)c(N=NC(=S)Nc2ccccc2F)c2cc(S(=O)(=O)N3CCOCC3)ccc21,-21.5,0.316µM*,-20.0,-2.9%,2µM*
CCOc1cc2[nH]c(=S)n(CC3CCCO3)c(=O)c2cc1OCC (stereo not drawn),-2.7,11.2µM*,-6.9,-5.7%,u
Cc1cc(Cl)ccc1OCC(=O)NC(=S)Nc1ccccc1N1CCOCC1,-5.2,4.47µM*,-6.8,-1.7%,u
O=C1C(C=Nc2ccccc2O)=C(O)c2ccccc21,u,3.98µM*,-19.8,-3.6%,7.08µM*
COc1cc(-c2csc(CCn3nc(C)cc3C)n2)cc(OC)c1OC,0.0,5.5%,-3.4,-5.0%,-7.6%
Cc1ccnc2nc(C(=O)Nc3nnc(-c4ccc(Cl)cc4)o3)nn12,1.5,-1.9%,-15.6,-21.5%,-2.7%
Cn1nnnc1SC(C(=O)Nc1ccc(F)cc1)c1ccccc1 (stereo not drawn),7.0,22.9%,16.5,-1.0%,3.6%
SMILES,CtBP-E1A blk,RORgamma inh,Six1-Eya2 inh,PKM2 act,VP16 counter
O=C(Cc1cccs1)NNC(=S)NC(=O)c1ccc(F)c(F)c1,-0.7,6.31µM*,-2.2,-14.4%,5.62µM*
Cc1oc2c(c(=O)c1C)C(=O)CC(c1ccccc1)C2 (stereo not drawn),10.5,-1.5%,13.2,6.8%,-11.3%
COc1ccc2nc(C)cc(SCC(=O)N/N=C/c3cccc4ccccc34)c2c1,-3.0,11.2µM*,-2.1,-2.6%,-25.5%
O=C(Nc1ccc(OC(F)(F)F)cc1)NC1CCC(Oc2ccc(C(=O)O)cc2)CC1 (stereo not drawn),0.8,x,-3.9,x,x
CC1C(c2ccccc2)N(C)C(c2ccccc2)C(C)C1(O)C#Cc1ccccc1 (stereo not drawn),-2.7,15.8µM*,-0.8,-7.7%,u
O=C(NC(=S)Nc1cccc([N+](=O)[O-])c1)c1ccccc1,x,u,-1.7,-0.9%,-5.8%
CC1CCN(C(=O)COC(=O)Cc2ccc(Br)cc2)CC1,0.0,9.5%,6.0,x,0.2%
Cc1nc(C(F)(F)F)ccc1C(=O)N1CCCC(C)(C(=O)O)C1 (stereo not drawn),4.4,x,6.5,x,x
CC(=O)OCC1OC(C#Cc2ccc(C)cc2C)C=CC1OC(C)=O (stereo not drawn),x,21.0%[10 µM],x,x,3.7%[10 µM]
O=C(Nc1cnccc1C(F)(F)F)NC1CCCCC1,6.7,15.4%,5.1,4.9%,6.5%
Cc1ccc(-c2nn(-c3cccc(F)c3)cc2CN2CCN(c3ccccn3)CC2)o1,-16.1,9.3%,u,15.8µM*,-19.1%
CCNc1sc(C(=O)c2cccs2)c(N)c1C#N,-22.2,-4.3%,-10.4,0.7%,-3.6%
CC(=O)c1ccc2c(c1)C1C=CCC1C(C(=O)O)N2 (stereo not drawn),u,5.1%,-68.3*,7.5%,-4.3%
NC(=S)Nc1ccc(Cl)c(Cl)c1,x,-18.4%,-2.0,-1.2%,0.2%
O=C(Nc1ccc(NC(=O)c2ccco2)c(Cl)c1)c1ccc2c(c1)OCCO2,1.3,u,-2.9,5.9%,u
O=C(c1ccc2c(=O)n(Cc3ccco3)c(=S)[nH]c2c1)N1CCN(c2ccccc2)CC1,-1.2,u,3.6,12.6µM*,-3.5%
COCCN1C[C@@H](CO)O[C@@H](n2cnc3c(NCc4ccncc4)ncnc32)C1,24.0,x,24.2,x,x
Cc1cc(C)n(-c2nc3ccccc3c(=O)n2OCC(C)C)n1,-0.6,u,0.4,x,1.7%
CCCCC(=O)NC(=S)Nc1cccc(NC(=O)c2ccco2)c1,-4.6,u,-12.4,0.3%,15.8µM*
O=C(CN(c1ccccc1)S(=O)(=O)c1ccc(F)cc1)NCc1cccs1,5.1,x,-1.1,x,x
Nc1nnnn1CC(=O)N/N=C/c1ccccn1,-22.0,4.5%,u,3.9%,-10.8%
O=C(CCN1C(=O)c2ccccc2S1(=O)=O)N1CCN(c2cccc(Cl)c2)CC1,-5.7,x,0.7,x,x
N#CCCN(Cc1cccnc1)C(=S)NC(=O)C1CC1,x,u,x,0.9%,-2.0%
O=C(NC(=S)Nc1ccccc1N1CCCC1)c1cccc(F)c1,x,3.16µM*,u,-2.0%,7.94µM*
Cc1cnc(C(=O)Nc2nnc(SCc3c(Cl)cccc3Cl)s2)cn1,u,2µM*,-20.1,-1.7%,5.01µM*
N#Cc1ccccc1OCC(=O)OCC(=O)NC1CCS(=O)(=O)C1 (stereo not drawn),x,x,7.1,x,x
COc1ccc(-n2nc(C(=O)c3cccs3)cc(-c3nc4ccccc4[nH]3)c2=N)cc1,-10.7,3.16µM*,-6.4,3.0%,3.55µM*
